GLP-1R agonist – activates the human GLP-1 receptor; HEK293 GLP-1R CRE-luciferase, luminescence, 4-6 h; cells express a hypersensitive GLP-1R form; AID 624172; 380,000 compounds, 0.007% hits; P43220; Potency, µM (highest dose often 45.6 µM), for inactives: at the top dose activation, actives largely listed as activators; also: % of control where 0% means no effect
HEK293 tox – cytotoxicity in counter-screen for GLP-1R inverse agonists; HEK293 cAMP-luciferase reporter cells, luminescence, 24 h; Potency, µM (top dose mostly 38.3 µM), for inactives: top-dose activity change, negative = inhibition, actives largely listed as inhibitors; AID 624418; 410,000 compounds, 0.13% hits;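 also: loss of luciferase light is scored as toxicity; % is scaled to controls: 0 for no effect and ±100 for the full control effect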
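A 23 nL compound transfer followed 12 hours of cell culture at 37 deg C; exposure then lasted 24 hr. Luciferase assay detection reagent was dispensed and plates read for luminescence after a 12 min room-temperature wait.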
Pin1 inhibitor – blocks the human prolyl isomerase Pin1 | Q13526 | Pin1 FP peptide displacement, HiFluor488, 10 min | Potency, µM (titrated, usually from 115 µM), for the others: at the highest dose activity, negative = inhibition, actives largely listed as inhibitors | 390,000 compounds, 0.009% hits; active = well fitted inhibition curve with a large enough effect in the polarisation, with a control signal flat, not every such curve was filed as active; inconclusive = small, poorly fitted or top-dose-only effect, or effect the other way, or a change in a side signal; inactive = no such curve, though single readings can be large or run the other way; the % refers to the polarisation; also: % is scaled to controls: 0 for no effect and ±100 for the full control effect
Target sequence (Q13526 whole entry, looked up): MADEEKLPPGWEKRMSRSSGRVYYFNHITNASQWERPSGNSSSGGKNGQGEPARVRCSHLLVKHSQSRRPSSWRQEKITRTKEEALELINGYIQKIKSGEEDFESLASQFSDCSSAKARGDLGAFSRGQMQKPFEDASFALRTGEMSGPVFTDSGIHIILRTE
PGK inhibitor – inhibitors of T. brucei phosphoglycerate kinase. P07378. PGK/GAPDH coupled, Kinase-Glo luminescence, 60 min. Potency, µM (titrated, usually from 57.5 µM), for inactives: at the top dose activity change, negative = inhibition, usual class: inhibitors. 380,000 compounds, 0.043% hits. AID 602233; also: % is scaled to controls: 0 for no effect and ±100 for the full control effect; nearly all actives have a fitted effect of over 60% in size
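Luminescent ATP detection (Kinase-Glo Plus) follows a 60-minute room-temperature incubation, with wells lacking PGK as controls. Buffer: 100 mM TEA (pH 7.6), 5 mM MgCl2, 0.01% Tween-20. Coupling enzyme GAPDH (100 nM final) supplies unstable 1,3-BPG in-well.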
GLP-1R inv ag – GLP-1 receptor (human) inverse agonism; Potency, µM (doses to about 38.3 µM), for the others: top-dose activity change, negative = inhibition, most hits filed as inhibitors; 410,000 compounds, 1.6% hits; HEK293 GLP-1R CRE-luciferase, luminescence, 24 h; GLP-1R form is constitutively active; P43220; also: % is scaled to controls: 0 for no effect and ±100 for the full control effect; nearly all actives have a fitted effect of over 55% in size
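Assay principle: reduced luminescence from a cAMP-responsive reporter in HEK293 cells co-expressing a constitutively active GLP-1R. Conditions: 24 hr compound incubation, 37 deg C, 5% CO2.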
Tb PFK inh – blocks T. brucei phosphofructokinase; O15648; T. brucei PFK, ADP-Glo luminescence; Potency, µM (series often up to 57.5 µM), for the others: at the highest dose activity, negative = inhibition, hits mostly inhibitors; 330,000 compounds, 0.17% hits; AID 485367;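 also: 0% = uninhibited 1x PFK enzyme wells and -100% = no-enzyme wells; nearly all actives have a fitted effect of over 60% in size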
Target sequence (O15648 whole entry, looked up): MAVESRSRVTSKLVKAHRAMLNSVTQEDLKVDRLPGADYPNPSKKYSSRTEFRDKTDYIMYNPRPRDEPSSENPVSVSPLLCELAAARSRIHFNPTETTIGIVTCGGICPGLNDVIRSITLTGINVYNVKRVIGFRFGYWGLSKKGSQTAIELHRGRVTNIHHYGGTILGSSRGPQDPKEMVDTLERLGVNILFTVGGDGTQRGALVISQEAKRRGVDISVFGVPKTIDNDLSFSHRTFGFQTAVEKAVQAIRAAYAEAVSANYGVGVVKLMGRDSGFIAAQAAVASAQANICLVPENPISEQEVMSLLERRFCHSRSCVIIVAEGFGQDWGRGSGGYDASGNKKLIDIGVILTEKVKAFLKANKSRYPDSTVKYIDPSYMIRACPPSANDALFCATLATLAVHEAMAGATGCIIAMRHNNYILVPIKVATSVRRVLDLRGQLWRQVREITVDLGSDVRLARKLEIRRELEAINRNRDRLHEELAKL
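In TEA buffer at pH 8.0 with 5 mM MgCl2, enzyme (1.25 nM) converted F6P (0.5 mM) and ATP (0.1 mM) for 45 min at room temperature. ADP product was read by luciferase luminescence.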
The depositor's hits bear a star; i = inactive; ? = inconclusive; . = no result given. Shown are actives, neighbours in structure and some others; about 1.8% of the full set was active somewhere. Unless noted, calls follow the shape of the dose curve; as a rule, active = well fitted curve in the direction sought with a large enough effect; inconclusive = small, poorly fitted or top-dose-only effect, or another doubt; inactive = no such curve, though single readings can be large; an effect the other way counts as inactive or inconclusive. Potency is read from the fitted curve at half-maximal effect.

SMILES | GLP-1R agonist | HEK293 tox | Pin1 inhibitor | PGK inhibitor | GLP-1R inv ag | Tb PFK inh
COc1ccc(C2Nc3ccc(Cl)cc3C(=O)N2Cc2ccccc2)cc1COc1ccc(NC(C)=O)cc1 (stereo not given) | . | . | -1% | . | . | .
COc1cccc(C2c3c(ncn(-c4ccccc4Br)c3=N)Oc3ccc4ccccc4c32)c1 (stereo not given) | . | . | 18% | . | . | .
Cc1ccc(NC(=O)c2cc(C)nc3c2c(C)nn3-c2cccc(Cl)c2C)c(C)c1 | . | 19% | -6% | -6% | 2% | .
CCCOc1ccc(C2C(=O)N(C3CCCCCC3)CC(=O)N2Cc2ccc(OC)cc2)cc1OC (stereo not given) | . | 7% | -5% | 3% | 11% | .
CCc1cccc(NC(=O)CN2CCCN(Cc3cccc(C)c3)S2(=O)=O)c1 | . | 0% | ? | 9% | ? | .
O=C(CSc1nc2ccc(NC(=O)CSc3nnnn3-c3ccccc3)cc2s1)Nc1ccccc1 | 2% | 10µM* | 56% | -2% | ? | -4%
Cc1ccc(S(=O)(=O)N2CCCCC2)cc1C(=O)OC(C)C(=O)NCC1CCCCC1 (stereo not given) | 6% | -4% | 2% | 8% | 7.1µM* | -1%
CCN1C(=O)c2ccccc2Sc2ccc(C(=O)NCCCN3CCCCC3)cc21 | -4% | -24% | 2% | -1% | 13µM* | 1%
CC1CCc2c(C(=O)OCC(=O)Nc3cccc(S(=O)(=O)N4CCCCCC4)c3)csc2C1 (stereo not given) | -3% | -2% | 9% | -4% | 2.5µM* | -1%
CCOc1ccc(C(=O)Nc2cc(C)on2)cc1 | -13% | 0% | -4% | -12% | -10% | 2%
CCc1cccc(NC(=O)c2ccc(CNS(=O)(=O)c3ccc4c(c3)C(C)(C)C(=O)N4C)cc2)c1 | . | -18% | -2% | 1% | 10µM* | .
NC(=O)C1CCCCc2c1[nH]c1ccc(Cl)cc21 (stereo not given) | 2% | -2% | -9% | -2% | 13µM* | -7%
C/C(=N\NC(=S)Nc1c(C)cccc1C)c1ccc(O)cc1 | 16% | ? | 1% | 0% | 10µM* | -7%
COc1ccc(Cn2ncc3c4sc(C)cc4n(C)c3c2=O)cc1F | . | . | 1% | . | . | .
CCn1c(SCC(=O)N2CCCc3ccccc32)nc2ccccc2c1=O | 13% | -11% | -2% | 5% | ? | 1%
Cc1cccc(C)c1NC(=O)C1CSC2(C)CCC(=O)N12 (stereo not given) | -3% | -1% | 2% | 0% | 4% | 9%
Cc1cc(C)c2nc(N(CCCN(C)C)C(=O)c3ccc(S(=O)(=O)N4CC(C)OC(C)C4)cc3)sc2c1 (stereo not given) | -8% | 11% | 0% | -9% | 10µM* | 20%
Cc1cc(C(=O)NNC(=O)c2c(-c3c(Cl)cccc3Cl)noc2C)no1 | -9% | -14% | -1% | -5% | -11% | 1%
CCc1ccc2oc(-c3cccc(NC(=O)c4ccc(N5CCC(C)CC5)c([N+](=O)[O-])c4)c3)nc2c1 | . | -1% | 39% | i | 2% | .
CC(C)Cn1c(-c2cccs2)nc2nc3ccccc3nc21 | 8% | 148% | 4% | 3% | 4µM* | -1%
Cc1ccc(SC[C@H](Cc2ccccc2)N2CC[C@@H](C)CCC2=O)cc1 | -1% | -6% | -3% | -9% | 10µM* | 1%
COc1cc(CNCCc2ccccc2)cc(Br)c1OCC(=O)Nc1ccccc1C | -1% | ? | -15% | -1% | 7.9µM* | -5%
O=C(Nc1ccc2nc3n(c(=O)c2c1)CCCCC3)c1c(F)ccc([N+](=O)[O-])c1F | -3% | ? | 0% | -7% | ? | -5%
Cc1ccc(OCC(=O)N(Cc2ccc(N(C)C)cc2)CC2CCCO2)cc1C (stereo not given) | . | -3% | -4% | -10% | ? | .
Cc1cc(/C=C2\SC(=S)N(C)C2=O)c(C)n1-c1ccc(O)cc1 | -5% | 9% | ? | 1% | 1.4µM* | 0%
SMILES | GLP-1R agonist | HEK293 tox | Pin1 inhibitor | PGK inhibitor | GLP-1R inv ag | Tb PFK inh
NS(=O)(=O)c1ccc(CCNC(=O)CCS(=O)(=O)c2ccc(Br)cc2)cc1 | 0% | -7% | -9% | . | 16% | 15µM*
O=C(N/N=C/c1ccc(OC(F)F)cc1OC(F)F)NC1CCCCC1 | 23% | -8% | 6% | i | 4.5µM* | 2%
CC(=O)Nc1c(C)nn(-c2ccccc2)c1N1CCC(C(=O)NCc2cccc(F)c2)CC1 | . | 4% | ? | 2% | 18% | .
CCc1ccc(-n2c(=O)c3sc4ccccc4c3n(Cc3cccc(F)c3)c2=O)cc1 | -2% | -4% | -1% | -2% | 16% | .
Cc1ccc(-c2nnc(N3CCN(C(=O)COc4ccccc4)CC3)c3ccccc23)cc1 | -10% | ? | 4% | 6% | -11% | -7%
O=C(c1ccc(-c2ccccc2Cl)o1)N1CCCCCCC1 | ? | -16% | 0% | -2% | 5.6µM* | .
COc1ccccc1CN(Cc1nc2ccccc2c(=O)[nH]1)C(=O)Nc1ccc(C)cc1 | 6% | ? | 5% | . | 10µM* | -5%
O=C(O)c1ccccc1N/N=C\c1ccnc2ccccc12 | -40% | 54% | -3% | -4% | 4.5µM* | -5%
O=C(Nc1ccc(OC(F)(F)F)cc1)Nc1cccc([N+](=O)[O-])c1 | -15% | 5.6µM* | 5% | -9% | 2.5µM* | -1%
COc1ccc(-c2onc(C)c2C)cc1S(=O)(=O)N(C)Cc1ccco1 | . | -8% | 0% | -12% | -3% | .
CC(C)C1C(c2ccccc2)NC(c2ccccc2)CC1(O)c1ccc(F)cc1 (stereo not given) | 3% | ? | -1% | -5% | 10µM* | -14%
COc1ccc(C(=O)NC(=S)Nc2ccc(CN3CCOCC3)cc2)cc1Cl | 9% | ? | -1% | 6% | ? | 0%
COc1cccc(C2c3c(ncn(-c4ccccc4C#N)c3=N)Oc3ccc4ccccc4c32)c1 (stereo not given) | . | . | 5% | . | . | .
O=S(=O)(NCCc1nnc2ccc(SCc3cccc(Cl)c3)nn12)c1ccccc1 | . | 2% | -3% | -6% | -19% | .
C/C(=N\N=C(c1ccccc1)c1ccccc1)c1ccco1 | 6% | 25% | -9% | i | ? | -1%
COc1cc(/C=N/Nc2ccc(F)cc2F)cc(OC)c1O | 8% | -11% | 4% | -1% | ? | -9%
CCOC(=O)CSC1=Nc2ccccc2C2=NC(CCC(=O)NCc3ccccc3)C(=O)N12 (stereo not given) | . | -1% | -7% | -5% | 1% | .
COc1ccc(CC(=O)N2CCC(Nc3nc4ccccc4n3Cc3ccc(F)cc3)CC2)cc1 | -8% | -17% | ? | 10% | 8.9µM* | -3%
Cc1ccn2c(c1)nc(=S)n2C(=O)c1ccccc1 | -12% | -19% | -1% | -13% | 2.5µM* | -1%

Source: PubChem BioAssay (National Center for Advancing Translational Sciences (NCATS))
